Assay outcomes (PubChem BioAssay)
Many of the other results were omitted from the sample, so hits are more common in it than they were.
Dicer processing: human Dicer pre-microRNA cleavage inhibition; Q9UPY3; z-score at 25 µM; cat-ELCCA pre-miR-21 Dicer processing, chemiluminescence; hits give high values; actives 6% (n = 47,000); in the data active = z-score above about 3, passing the limit was not always enough;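 also: plate controls were vehicle for no effect and no enzyme for full effect; higher signal means more uncleaved substrate so more Dicer inhibition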
Target sequence (Q9UPY3 whole entry, looked up): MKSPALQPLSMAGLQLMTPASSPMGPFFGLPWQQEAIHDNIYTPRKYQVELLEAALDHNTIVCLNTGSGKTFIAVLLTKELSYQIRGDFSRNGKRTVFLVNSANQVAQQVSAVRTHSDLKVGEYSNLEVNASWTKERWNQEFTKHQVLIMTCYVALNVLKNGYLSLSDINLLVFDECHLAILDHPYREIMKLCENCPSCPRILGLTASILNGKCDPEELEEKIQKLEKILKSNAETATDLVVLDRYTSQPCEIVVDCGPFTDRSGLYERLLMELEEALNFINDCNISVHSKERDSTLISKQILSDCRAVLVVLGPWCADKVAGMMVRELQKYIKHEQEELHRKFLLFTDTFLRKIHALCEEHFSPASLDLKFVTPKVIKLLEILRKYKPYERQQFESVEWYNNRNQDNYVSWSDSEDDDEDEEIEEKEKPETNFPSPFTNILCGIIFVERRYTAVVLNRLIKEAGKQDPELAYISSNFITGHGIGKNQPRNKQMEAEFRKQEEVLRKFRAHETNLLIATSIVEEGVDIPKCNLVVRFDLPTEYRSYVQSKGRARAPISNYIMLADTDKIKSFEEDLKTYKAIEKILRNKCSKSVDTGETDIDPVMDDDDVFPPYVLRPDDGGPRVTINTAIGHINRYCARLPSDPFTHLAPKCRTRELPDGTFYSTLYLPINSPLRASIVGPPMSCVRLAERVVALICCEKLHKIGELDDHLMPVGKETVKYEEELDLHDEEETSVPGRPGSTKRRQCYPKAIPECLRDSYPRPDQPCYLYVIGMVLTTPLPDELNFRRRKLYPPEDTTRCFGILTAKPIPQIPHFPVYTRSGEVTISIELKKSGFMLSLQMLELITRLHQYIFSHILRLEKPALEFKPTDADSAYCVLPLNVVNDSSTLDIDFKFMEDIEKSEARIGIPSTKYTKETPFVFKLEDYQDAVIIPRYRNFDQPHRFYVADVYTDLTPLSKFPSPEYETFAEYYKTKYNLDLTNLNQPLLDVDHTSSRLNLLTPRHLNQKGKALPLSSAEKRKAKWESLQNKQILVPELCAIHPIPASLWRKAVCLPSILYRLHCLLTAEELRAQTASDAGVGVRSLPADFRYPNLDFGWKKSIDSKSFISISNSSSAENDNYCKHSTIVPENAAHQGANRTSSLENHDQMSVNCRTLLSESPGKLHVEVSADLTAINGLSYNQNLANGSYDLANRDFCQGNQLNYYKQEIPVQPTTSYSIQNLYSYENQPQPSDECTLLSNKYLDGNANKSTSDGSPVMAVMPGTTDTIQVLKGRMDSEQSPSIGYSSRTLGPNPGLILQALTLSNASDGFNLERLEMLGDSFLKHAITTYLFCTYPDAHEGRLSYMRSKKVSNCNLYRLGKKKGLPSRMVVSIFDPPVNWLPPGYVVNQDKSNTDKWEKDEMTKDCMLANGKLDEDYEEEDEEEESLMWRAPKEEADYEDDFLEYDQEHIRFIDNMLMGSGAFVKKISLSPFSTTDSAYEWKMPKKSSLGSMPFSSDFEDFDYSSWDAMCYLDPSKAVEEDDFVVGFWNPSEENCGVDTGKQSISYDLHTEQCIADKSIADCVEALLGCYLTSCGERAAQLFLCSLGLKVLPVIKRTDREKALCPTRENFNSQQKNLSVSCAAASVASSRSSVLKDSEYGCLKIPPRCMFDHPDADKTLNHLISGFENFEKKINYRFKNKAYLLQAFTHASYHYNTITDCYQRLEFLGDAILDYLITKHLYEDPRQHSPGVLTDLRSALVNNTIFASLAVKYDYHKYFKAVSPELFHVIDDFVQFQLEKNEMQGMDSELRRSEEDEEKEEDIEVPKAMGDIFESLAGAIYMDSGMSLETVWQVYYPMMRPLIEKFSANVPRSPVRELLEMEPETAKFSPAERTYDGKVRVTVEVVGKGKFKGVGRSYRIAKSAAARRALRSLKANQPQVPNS
* = called active by the depositor.

Results for Nc1cccc(NC(=O)c2ccccc2O)c1 ?
Dicer processing: 5.9*

How did Cc1c(NS(=O)(=O)c2ccc(-c3ccno3)s2)c(=O)n(-c2ccccc2)n1C do in these assays?
Dicer processing: -9.9

Results for COC(=O)CN1c2ccccc2NC2=C(C(=O)CC(C)(C)C2)C1c1ccco1 (centres undefined) ?
Dicer processing: -1.1

How did COc1ccc(-c2cc(-c3cc(OC)ccc3O)[nH]n2)cc1 do in these assays?
Dicer processing: 8.1*

Results for COCCCNC1=C(C#N)C(=O)NC(c2cccs2)S1 (centres undefined) ?
Dicer processing: 3.1*

Results for Cc1cccnc1N1C(=O)C2C3c4ccccc4C(c4ccccc43)C2C1=O (centres undefined) ?
Dicer processing: 0.69

What do the screens show for `COC(=O)c1ccc(COC(=O)CCc2nc3ccccc3[nH]c2=O)cc1`?
Dicer processing: 2.7

How did Clc1ccc(Sc2c(-c3ccccc3)nc3sccn23)cc1 do in these assays?
Dicer processing: 0.4

How did COc1ccc(C(c2c[nH]c3ccccc23)c2c[nH]c3ccccc23)cc1OC do in these assays?
Dicer processing: -0.04

What do the screens show for `CCC(C)C(=O)Nc1ncc2c(n1)CC(c1ccc(C(C)C)cc1)CC2=O` (centres undefined)?
Dicer processing: 0.71

Results for c1ccc(-c2cc3ccccc3[nH]2)cc1 ?
Dicer processing: -0.6

How did Cc1cc(C)c2oc(-c3cccc(N)c3)nc2c1 do in these assays?
Dicer processing: 1.9

What do the screens show for `Cc1ccc(-c2nc(NC(=O)c3cccnc3Oc3ccccc3)sc2C)cc1Cl`?
Dicer processing: 2.1

What do the screens show for `CCCCc1c(C)nc(N)[nH]c1=O`?
Dicer processing: -0.14

What do the screens show for `Cc1noc(/C=C/c2ccc(OCc3ccsc3C#N)cc2)c1[N+](=O)[O-]`?
Dicer processing: -3.1

What do the screens show for `CC(C)(C)c1ccc(OCC(=N)N)cc1`?
Dicer processing: -2.5

Results for Clc1ccc(C2=NN3C(C2)c2ccccc2OC3c2cccnc2)cc1 (centres undefined) ?
Dicer processing: 6*

What do the screens show for `CC(C)(C)c1ccc2c(c1)CN(c1ccc(F)cc1)CO2`?
Dicer processing: 6.3*

What do the screens show for `CCC(C)OC(=O)C(C)Oc1ccc2c(=O)c(Oc3cccc(C)c3)coc2c1` (centres undefined)?
Dicer processing: -1.1

Results for COc1cccc(N2C(=O)C3ON(c4ccccc4)C(c4ccccc4O)C3C2=O)c1 (centres undefined) ?
Dicer processing: 3.9*

Results for COC(=O)c1ccccc1N1C(=O)C2C3c4ccccc4C(c4ccccc43)C2C1=O (centres undefined) ?
Dicer processing: 4.2*

Results for CN(C)/C=C/C(=O)c1ccc(Cl)c(Cl)c1 ?
Dicer processing: 4.9*

What do the screens show for `COC(=O)c1nc2c(C)cccn2c1F`?
Dicer processing: 3.1*

How did Cc1ccccc1-c1nc2cc(N)ccc2o1 do in these assays?
Dicer processing: 5.7

Results for Cc1cc2n(n1)C(c1sccc1C)Nc1c(C)cccc1-2 (centres undefined) ?
Dicer processing: 0.5

Results for Cn1c2c(c(=O)n(C)c1=O)CN(CCCCCCO)CN2 ?
Dicer processing: -2.1

Results for Cc1ccc(C(=O)CSC(=S)SC(C)(C)C)cc1 ?
Dicer processing: -2.5

What do the screens show for `N/C(=N\O)c1cccc(-n2cccc2)c1`?
Dicer processing: -0.1

What do the screens show for `C/C(=N\Nc1ncc(C(F)(F)F)cc1Cl)c1ccc(Oc2c(Cl)cncc2Cl)cc1`?
Dicer processing: 0.07

What do the screens show for `CNC[C@H](O)c1cccc(O)c1`?
Dicer processing: -0.43

What do the screens show for `CC1(C)CC(=O)C=C(SCCS(=O)(=O)c2ccccc2)S1`?
Dicer processing: 1.9

How did COC(=O)C1CCN(C(=O)C2c3ccccc3Oc3ccccc32)CC1 do in these assays?
Dicer processing: 5*

Results for CC1=C(C(=O)OC(C)C)C(c2ccccc2OCc2ccccc2)C2=C(CCCC2=O)N1 (centres undefined) ?
Dicer processing: -0.29

How did N#C/C(=C\c1ccc(Cl)cc1Cl)C(N)=S do in these assays?
Dicer processing: -0.55

How did O=C(OCc1ccccc1Br)c1cc([N+](=O)[O-])cc2c1-c1ccc([N+](=O)[O-])cc1/C2=N\O do in these assays?
Dicer processing: -1.6

What do the screens show for `O=C1Nc2ccccc2/C1=C/c1ccc(N2CCOCC2)nc1`?
Dicer processing: 0.63

Results for FC(F)(F)c1c2c(nc3cc(-c4cccs4)nn13)-c1ccccc1C2 ?
Dicer processing: -0.63

How did C=CCN1C(=O)SC(CC(=O)O)C1=O (centres undefined) do in these assays?
Dicer processing: -0.77

What do the screens show for `Oc1cccc(Nc2nc(-c3cccnc3)cs2)c1`?
Dicer processing: -0.29

How did Cc1c(-c2ccnc(NC(=O)c3ccc(Cl)cc3)n2)sc2ccc(Cl)cc12 do in these assays?
Dicer processing: 0.48

Results for S=C(Nc1ccc(Cl)cc1)SCc1c(Cl)cccc1Cl ?
Dicer processing: 0.19

How did Cc1cn2c3ccccc3nc2n1CCCO do in these assays?
Dicer processing: 1.9

How did Cc1cc(C(=O)ONC(=O)c2ccco2)nn1-c1cc(Cl)ccc1Cl do in these assays?
Dicer processing: -0.66

How did CC1(C)CC(=O)C=C(SCc2ccc(Cl)cc2)S1 do in these assays?
Dicer processing: 4*

What do the screens show for `Nc1ccc(-c2nc3ccc(N)cc3o2)cc1`?
Dicer processing: -0.21

What do the screens show for `Cn1c(=O)c2c(-c3ccc(F)cc3)ccnc2n(C)c1=O`?
Dicer processing: 0.55

Results for COC(=O)c1ccc(C2C(C(=O)OCc3ccc(OC)cc3)=C(C)NC3=C2C(=O)CC(C)(C)C3)cc1 (centres undefined) ?
Dicer processing: 0.18

How did CC1C(c2ccccc2)N(C)C(c2ccccc2)C(C)C1(O)c1ccc(F)cc1 (centres undefined) do in these assays?
Dicer processing: -2.4

How did CCCCc1nc(SCC(=O)NC2CCCCC2)n[nH]1 do in these assays?
Dicer processing: 0.32

How did COC(=O)c1c(NC(=O)c2ccccc2Br)sc2c1CCC2 do in these assays?
Dicer processing: 1.4

Results for O=c1oc2c(Cl)cc(NS(=O)(=O)c3ccccc3)cc2s1 ?
Dicer processing: 11*

How did O=C1c2oc3ccccc3c(=O)c2C(c2ccc(F)cc2)N1Cc1ccc2c(c1)OCO2 (centres undefined) do in these assays?
Dicer processing: 1.4

What do the screens show for `CC(=O)Nc1sc2c(c1C#N)CCc1ccccc1-2`?
Dicer processing: 0.06

Results for CC(C)CCC(O)(CCN1CCCCC1)c1ccccc1 (centres undefined) ?
Dicer processing: 2.1

What do the screens show for `O=c1c2cnn(-c3ccccc3)c2nc(-c2ccco2)n1-c1ccccc1`?
Dicer processing: -0.43

What do the screens show for `C=CCn1cnnc1C(CCC(C)C)CC(C)(C)O` (centres undefined)?
Dicer processing: 3.8*

How did O=C(O)C1C2C=CC(O2)C1C(=O)NCc1ccncc1 (centres undefined) do in these assays?
Dicer processing: -0.98
